Screening results: PubChem BioAssay, National Center for Advancing Translational Sciences (NCATS)
A selection: hits, their analogues and other compounds. The true share with any hit is near 0.41%.
aGlu spleen mod: inhibits or activates alpha-glucosidase in human spleen homogenate. hit rate 0.006% among 240,000. P10253. Potency, µM (doses to about 79.9 µM), most hits filed as inhibitors. human spleen homogenate, 4-MU-alpha-glucoside fluorescence
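AC50 values come from Hill-equation fits of concentration-response data, normalized to no-enzyme and full-activity controls. Enzyme source: 1 ug human spleen homogenate; 1 mM fluorogenic 4-MU glucoside, pH 5.0 citrate buffer, 37 C, 40 min.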
GLA spleen mod: inhibitors or activators of human alpha-galactosidase in spleen homogenate. P06280. hit rate 0.008% among 240,000. AID 2107. human spleen homogenate, 4MU-alpha-Gal fluorescence, 40 min. Potency, µM (titrated, usually from 80 µM), usual class: inhibitors
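Spleen homogenate 1 ug + cpd (titration) + 4-MU-alpha-D-galactopyranoside 1 mM; 37C 40 min; 50 mM citrate/phosphate pH 5.0, 0.01% Tween-20; stop pH 10; fluorescence 365/440; AC50 via Hill.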
N370S GC mod: inhibits or activates N370S mutant glucocerebrosidase | N370S GC spleen homogenate, 4MU-glucoside fluorescence | Potency, µM (highest dose often 59.4 µM), hits mostly inhibitors | P04062 | hit rate 0.092% among 330,000 | AID 2101
GAA glycogen: alters human alpha-glucosidase cleavage of glycogen; P10253; recombinant GAA, glycogen substrate, Amplex Red glucose oxidase fluorescence; AID 2100; hit rate 0.38% among 300,000; Potency, µM (titrated, usually from 76.4 µM), actives largely listed as inhibitors;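 also: the screen sought inhibitors and activators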
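Recombinant enzyme (4 nM final) with compounds titrated up to 77 uM and bovine liver glycogen (30 ug) in citrate pH 5.0, 0.01% Tween-20, 37 C 40 min. Released glucose detected by Amplex Red/glucose oxidase (Ex 573/Em 610); AC50 from Hill fits.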
GLA inh pH 4.5: blocks human alpha-galactosidase A at pH 4.5. P06280. purified enzyme, 4-MU-alpha-Gal fluorescence, pH 4.5. activity change, negative = inhibition, % at 105 µM. 230,000 tested, under 10 active
Target sequence (P06280 whole entry, looked up): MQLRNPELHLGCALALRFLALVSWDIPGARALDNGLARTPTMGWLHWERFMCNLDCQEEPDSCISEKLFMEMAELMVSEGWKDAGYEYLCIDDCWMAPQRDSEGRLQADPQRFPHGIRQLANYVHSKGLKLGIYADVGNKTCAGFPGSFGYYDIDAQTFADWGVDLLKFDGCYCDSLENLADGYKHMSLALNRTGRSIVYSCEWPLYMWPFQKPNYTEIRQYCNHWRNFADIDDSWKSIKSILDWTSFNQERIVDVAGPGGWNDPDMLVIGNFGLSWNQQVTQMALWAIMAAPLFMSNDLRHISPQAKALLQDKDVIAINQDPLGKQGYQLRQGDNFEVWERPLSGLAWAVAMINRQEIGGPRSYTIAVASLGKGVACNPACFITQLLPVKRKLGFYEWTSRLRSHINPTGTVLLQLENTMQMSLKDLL
GAA inhib: blocks human lysosomal alpha-glucosidase; P10253; purified human GAA, 4-MU-alpha-glucoside fluorescence; Potency, µM (series often up to 76.9 µM), hits mostly inhibitors; hit rate 0.005% among 200,000; AID 1466
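Endpoint fluorogenic read: 20 min room-temperature reaction of 4 nM human alpha-glucosidase with 400 uM 4-methylumbelliferyl-alpha-D-pyranoside, pH 5.0, quenched with 1M NaOH/1M glycine pH 10. AC50 from Hill modeling.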
Hits are given with their value; – = inactive; ? = inconclusive; · = no result shown; ! = not active in a repeat; [ ] = remark or other dose. Calls follow the shape of the dose curve; as a rule, active = well fitted curve in the direction sought with a large enough effect; inconclusive = small, poorly fitted or top-dose-only effect, or another doubt; inactive = no such curve, though single readings can be large; an effect the other way counts as inactive or inconclusive.

SMILES	aGlu spleen mod	GLA spleen mod	N370S GC mod	GAA glycogen	GLA inh pH 4.5	GAA inhib
c1ccc(-c2nc(NC3CCCC3)c3ccccc3n2)cc1	·	·	16µM	·	·	·
O=C(O)c1ccccc1NC(=O)N1c2ccccc2Sc2ccccc21	·	·	·	17.8µM	·	·
CCOc1cccc(CNc2ccc(O)cc2)c1OCc1ccccc1Cl	–	–	–	6.31µM	–	–
O=c1oc2ccc(Cl)cc2nc1/C=C(\O)c1cccs1	–	–	–	6.31µM	–	·
CCN(C(=O)c1c(C)cc(=O)oc1C)c1ccc2c(c1)OCO2	–	–	–	–	–	–
COc1ccc(Cn2nnnc2C(c2cccs2)N2CCN(c3ccccc3)CC2)cc1 (configuration not stated)	–	–	–[2.35 µM]	–	–	–
CCOc1ccc(OCCC(=O)OCC(=O)Nc2cc(C)nn2-c2ccccc2)cc1	·	·	–	·	·	·
COc1ccc(N=Cc2sc(O)c3ccccc23)cc1	–	–	–	20µM	–	–
S=C(NCc1ccncc1)Nc1ccc(Br)cc1	·	·	18µM	–	·	·
O=C1Cc2cc(S(=O)(=O)N3CCN(c4ccc(O)cc4)CC3)ccc2N1	·	·	·	6.7µM	·	·
CC1=NNC(=O)C1C(c1cccc(O)c1)C(C#N)C#N (configuration not stated)	–	–	–	–	–	·
C#CCOCCOCCOCCNc1nc(N2CCN(C(=O)CCCCCCCCCCNC(=O)[C@@H](CCSC)n3cc(CCO)nn3)CC2)nc(N2CCN(C(=O)CCCCCCCCCCNC(=O)[C@@H]([C@H](C)O)n3cc(C)nn3)CC2)n1	·	·	–	·	·	·
CC1Sc2ccc(S(=O)(=O)CCC(=O)Nc3ccccc3Cl)cc2NC1=O (configuration not stated)	·	·	?	–	·	·
O=C1NCCCc2c1oc1ccc(O)cc21	–	–	–	–	–	–
Cc1cccnc1Nc1nc(-c2ccc(O)c(O)c2)cs1	–	–	–	7.08µM	–	?
Cc1nn2c3c(cnc2c1-c1ccc(F)cc1)C(=O)CC(c1ccccc1)C3 (configuration not stated)	·	·	·	–	·	·
Clc1ccccc1-c1nccc(NCc2ccccc2)n1	–	–	3.55µM	·	·	·
COc1ccc(-c2ccoc2)cc1C1C2C=CCC(C)C2C(=O)N1Cc1ccccc1 (configuration not stated)	–	–	–	·	·	·
CCCCCCC#CC1C=CC(OC(=O)OCC)C(COC(=O)OCC)O1 (configuration not stated)	–[17.4 µM]	–[17.5 µM]	–[12.8 µM]	·	·	·
CCOc1ccc(N(CC(=O)NC2CCCC2)S(=O)(=O)c2c(C)[nH]c(=O)[nH]c2=O)cc1	–	–	7.9µM	–	–	–
Cc1cccc(C)c1Nc1c(-c2ccc(N3CCOCC3)cc2)nc2ncccn12	–	–	–	20µM!	–	–
CCc1ccccc1NS(=O)(=O)c1cc(Br)cc2c1N(C(=O)C1CC1)CC2	·	·	·	–	·	·
N#C/C(=C/c1ccc(F)cc1)C(N)=S	–	–	–	35.5µM	–	?
CCOc1ccc(N(CC(=O)Nc2ccc(F)cc2F)S(=O)(=O)c2c(C)[nH]c(=O)[nH]c2=O)cc1	·	·	·	–	·	·
O=c1[nH][nH]cc1C=Nc1ccccc1O	–	–	–	?	–	–
SMILES	aGlu spleen mod	GLA spleen mod	N370S GC mod	GAA glycogen	GLA inh pH 4.5	GAA inhib
COc1ccc(CNc2n[nH]c(NCc3ccc(OC)c(OC)c3)n2)cc1OC	–	–	–	22µM	–	–
CCN1C(C)=C(C(=O)OC)C(c2ccccc2)N2C(=O)[C@](O)(C(=O)OC)C(c3ccccc3)C(C(C)=O)=C12 (some centres not stated)	–[17.4 µM]	–[17.5 µM]	–[12.8 µM]	·	·	·
O=C(NC1(C(F)(F)F)Oc2ccccc2O1)N1CCCC1	–	–	–	7.88µM	–	–
CCOc1ccccc1/C=C/c1onc(C)c1S(=O)(=O)N1CCC(C(=O)N(CC)CC)CC1	·	·	–	·	·	·
Cc1[nH][nH]c(=O)c1C(c1ccc(-c2ccc(F)cc2)o1)c1c(C)[nH][nH]c1=O	–	–	–	?	–	–
Oc1ccccc1N=Cc1ccc[nH]1	–	–	–	2.8µM	–	–
COc1ccccc1C(=O)NC1(C(F)(F)F)C(=O)Nc2c1c(=O)[nH]c(=O)n2-c1ccccc1 (configuration not stated)	·	·	·	–	·	·
CCCCCCCCCCCCCCCCOC[C@H](COP(=O)([O-])OCC[N+](C)(C)C)OC(=O)CCCCCCCC(=O)O	–	–	–	·	·	·
N#C/C(=C/c1cn(-c2ccccc2)nc1-c1cccc(OCc2ccc(F)cc2)c1)C(=O)NCCCn1ccnc1	–	–	16µM	–	–	–
Cc1cc(C)c2ccc3c(C)c(C)nc3c2[nH]1	·	–	7.08µM	–	–	?
Oc1cccc(Nc2nc(-c3ccccc3Cl)nc3ccccc23)c1	·	·	1µM	–	·	·
COc1cc(C(=O)OCCC(C)C)cc(OC)c1O	–	–	–	11µM	–	–
COCc1cc(C)nc(SCC(=O)c2ccc(O)c(O)c2)c1C#N	–	–	–	14µM	–	–
Cc1oc(C)c2c(=O)cc(-c3ccc4c(c3)OCO4)cc(OC(=O)c3ccccc3Br)c12	·	·	·	–	·	·
CC(=O)Nc1cc(OC(C)=O)c2nonc2c1OC(C)=O	–	–	–	16µM	–	–
Cc1ccc(NC(=O)c2[nH]cnc2C(=O)NN)cc1	–	–	–	20µM	–	?
O=C(CN1C(=O)CCC1=O)NNc1ccc2ccccc2c1	–	–	–	11.2µM	–	–
C/C=C(/C)C(=O)OC1C(OC(C)=O)[C@@]2(CO)C(O)C[C@@]3(C)C(=CCC4[C@@]5(C)CCC(OC6OC(C(=O)O)[C@@H](O[C@@H]7OC(CO)C(O)C(O)C7O)C(O)[C@H]6O[C@@H]6OC(CO)C(O)C(O)C6O)[C@](C)(CO)C5CC[C@@]43C)C2CC1(C)C (some centres not stated)	–	?	15.8µM	·	–	·
CCN1CCN(c2nc(-c3cccs3)nc3ccccc23)CC1	–	–	–	–	–	–
COc1cc(/C=N/Nc2ccccc2C(F)(F)F)ccc1O	?	–	–	35µM	–	–
CCOc1ccc2nc(NC(=O)c3nc(SC(C)C)ncc3Cl)sc2c1	·	·	·	–	·	·
CCc1cccc(NC(=O)Nc2cccs2)c1	–	–	–	28µM	–	–
CN(C)c1ccc(-c2cncnc2-n2ccnc2)cc1	–	–	–	·	·	·
CC(Sc1nc(NCc2ccccc2)nc(N(C)C)n1)C(=O)Nc1ccccc1 (configuration not stated)	–	–	–	–	–	–
O=C1CC(Nc2ccc(N3CCOCC3)cc2)C(=O)N1Cc1ccccc1 (configuration not stated)	–	–	–	13µM	–	–
COc1ccccc1Nc1nc(N)nc(CN2CCCCC2)n1	–	–	–	–	–	–
COC(=O)C(NC(C)=O)(Nc1sc2c(c1C(N)=O)CCCC2)C(F)(F)F (configuration not stated)	–	–	–	20µM	–	–
COc1cc(Cn2c(-c3ccc(O)c(OC)c3)nc3ccccc32)ccc1O	–	–	–	28µM	–	·
Cc1cc(NS(=O)(=O)c2ccccc2)cc(Cl)c1O	–	–	–[2.35 µM]	20µM	–	–
